# In PubChem BioAssay AID1578 (Sanford-Burnham Center for Chemical Genomics, 2009):
# The campaign covered roughly 290,000 compounds. About 3,000 (1%) were called active. This excerpt belongs to a sample that is enriched for actives. Values without a mark were called inactive. No stated cut-off is given here; in the data, active means inhibition mostly above about 36% (no sharp cut-off); inactive means mostly below about 34%.
# Assay: inhibition of NOD1-driven NF-kB reporter – cell-based, luminescence, uHTS, primary screen (AID 1578);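 further: HEK-293T reporter cells stimulated with the NOD1 agonist gamma-tri-DAP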
# Details: NOD1-driven NF-kB luciferase reporter cells, at 4 µM, stronger effect = higher value
row,SMILES,inhibition
1,CCN1/C(=C/C=C/C=C/c2sc3ccccc3[n+]2CC)Sc2ccccc21,66.1%
2,CCCCCCc1nc2ccccc2c(=O)n1NC(=O)c1c(O)c2cccc3c2n(c1=O)CCC3,46.9%
3,Cc1cc(C)nc(NS(=O)(=O)c2ccc(NC(=O)c3ccc4c(c3)OCCO4)cc2)n1,-42.8%
4,COc1ccccc1/C(O)=C(\C#N)c1nc2ccccc2[nH]1,5.5%
5,COc1ccccc1CNC(=O)C1CCN(C(=O)c2sccc2-n2cccc2)CC1,-18.4%
6,CC(C)Cc1nc(N2CCN(C(=O)c3ccco3)CC2)c(C#N)c2c1CCC2,-0.7%
7,Cc1cc(C)cc(NC(=O)COc2ccc(C(=S)N3CCOCC3)cc2)c1,-14.5%
8,O=C(O)C1CCCN(S(=O)(=O)c2ccc(Cl)s2)C1 (stereo not drawn),-19.7%
9,CCC(=O)N1N=C(c2cccs2)CC1c1ccc(C)cc1 (stereo not drawn),1.5%
10,CC(C)(C)S(=O)(=O)/C(C#N)=N/Nc1ccc(C#N)cc1,-38.5%
11,O=c1cc(NS(=O)(=O)c2ccccc2)nc(SCc2c(Cl)cccc2Cl)[nH]1,102% (active)
12,Cc1oc2ccc(O)c(CN(C)C)c2c1C(=O)c1ccccc1,-26.2%
13,COc1ccc(CC(=O)Nc2ccccc2NC(=O)Cc2ccc(OC)cc2)cc1,-7.4%
14,CC(C)(C)c1ccc(NC(=O)N2CCCN(c3ccc([N+](=O)[O-])cn3)CC2)cc1,0.9%
15,COc1ccc2c(c1)sc1nc(=O)ccn12,-3.3%
16,CCC(=O)Nc1nc2c(s1)COc1ccccc1-2,8.2%
17,COc1ccccc1N=Nc1ccc(O)c2ncccc12,-11.7%
18,COc1ccc(N2CCN(C(=O)C(C)(C)Oc3ccc(Cl)cc3)CC2)cc1,-14.6%
19,O=C(Nc1ccc(S(=O)(=O)Nc2nccs2)cc1)c1ccc(N2C(=O)c3ccccc3C2=O)cc1,-25.2%
20,CCOc1cc(C(=O)Nc2ccc([N+](=O)[O-])cn2)cc(OCC)c1OCC,-21.2%

row,SMILES,inhibition
1,Cc1cccc(-n2cc(-c3ccccc3)c3c(NN4CCOCC4)ncnc32)c1,-8.1%
2,CCCOC(=O)c1[nH]c2c(c1C)C(=O)CC(c1ccc(OC)c(OC)c1)C2 (stereo not drawn),-5.9%
3,Cn1cccc1C(NC(=O)c1ccccc1)C(Cl)(Cl)Cl (stereo not drawn),-0.5%
4,CC(=O)N1N=C(N)SC1c1cccc([N+](=O)[O-])c1 (stereo not drawn),-38.8%
5,CSc1nncc(-c2ccc(F)cc2)n1,12.5%
6,CC1(C)C(=O)CC[C@]2(C)C3C(=O)C=C4[C@H]5C[C@@](C)(C(=O)O)CC[C@]5(C)CC[C@]4(C)[C@]3(C)CC[C@@H]12 (stereo partly drawn),-7.3%
7,COc1ccccc1C(=O)CSc1n[nH]c(N)n1,65.9% (active)
8,CCOc1ccc(N(C)c2ccc(/C=C3/SC(=S)NC3=O)cc2)cc1,43.6%
9,CCOC(=O)C1(CCCc2ccccc2)CCN(C(=O)c2cnc(C)cn2)CC1,2.2%
10,CCN1CCN(c2nc3ccccc3nc2C(C#N)C(=O)OC2CCCCC2)CC1 (stereo not drawn),81.8% (active)
11,CN(C)/C=C1\N=C(c2cccnc2Oc2ccc(Cl)cc2)OC1=O,-11.9%
12,O=C(CC(CC(=O)c1ccccc1)c1ccccc1)c1ccccc1,-4.1%
13,COc1ccc(-n2c(C)cc(/C=C3\SC(=S)NC3=O)c2C)cc1,-70.7%
14,CCCNC(=O)c1ccc(-c2nc3ccccc3s2)s1,-50.1%
15,Cc1ccc(CN(C)C(=O)CCc2c[nH]c3ccccc23)o1,-18.4%
16,COc1cc(Cl)c(C)cc1NC(=O)c1ccc(NS(=O)(=O)c2ccc(F)c(F)c2)cc1,14.5%
17,Cc1ccc(Cn2nnc3c(=O)n(Cc4cc(C)ccc4C)cnc32)cc1,-9.7%
18,COc1ccc(NC(=O)CCC(=O)N/N=C/c2cn(C)nc2C)cc1,10.7%
19,Cc1cc(C(=O)N/N=C/c2ccc([N+](=O)[O-])cc2)c2ccccc2n1,8.1%
20,COc1ccc2c(c1)c(CC(=O)Nc1nnc(C3CC3)s1)c(C)n2C(=O)c1ccc(Cl)cc1,64.9% (active)

row,SMILES,inhibition
1,COc1ccc(N(CC(=O)NC2CCCCC2)C(=O)c2snc(C(N)=O)c2N)cc1,-27.6%
2,CC1(C)CN=C(N(C(=O)Nc2ccccc2)c2ccccc2F)S1,-4.1%
3,CN(C)c1nc2ncn(Cc3ccccc3)c2c(=O)[nH]1,5.2%
4,Cc1ccc(NC(=O)c2ccc(OC(=O)C(C)Oc3ccc(Cl)cc3C)cc2)cc1 (stereo not drawn),-12.4%
5,COc1cc(NC(=O)c2cnn3c(C(F)F)cc(C4CC4)nc23)c(OC)cc1Cl,-21.7%
6,O=S(=O)(c1cc(F)ccc1F)N1CCN2CCCC2C1 (stereo not drawn),50.7%
7,COc1cccc2c1OCC(C(=O)O)C2 (stereo not drawn),-26.7%
8,CC(C)[C@H]1COC(NC2=N[C@@H](C(C)C)CO2)=N1,75.5% (active)
9,Cc1ccc(Cn2ccnc2SCC(=O)NC2CCCC2)cc1,51.4% (active)
10,COC(=O)c1cc(-c2ccccc2)sc1NC(=O)c1cc(C)on1,-4.3%
11,Cc1nc(N2CCN(c3ccccn3)CC2)c2c(C)c(C(=O)Nc3ccc(F)cc3Cl)sc2n1,6.8%
12,COc1ccc(OCC(=O)NNc2c3ccccc3nc3ccccc23)cc1,76.7% (active)
13,Cc1cc(C=C2C(=O)CCCC2=O)c(C)n1-c1ccccc1,-19.3%
14,CC(NC(=O)OC1CCCCC1)N1C(=O)C2C3C=CC(C3)C2C1=O (stereo not drawn),-1.3%
15,O=C(CCc1ccccc1)NC(NC(=S)Nc1ccc(Cl)cc1)C(Cl)(Cl)Cl (stereo not drawn),19.9%
16,COc1cccc(CNC(=O)Cn2cccc2)c1,18.5%
17,CCN1C(=O)C(O)(CC(=O)/C=C/C=C/c2ccccc2)c2ccccc21 (stereo not drawn),-4.8%
18,O=CNCc1nc2ccccc2n1CCCc1ccccc1,-1.8%
